Laboratory results from PubChem BioAssay AID1159580 (chemical genetic matrix, 2015).
Hit rate of the full screen: of about 5,500 compounds, about 2,000 (36%) were called active. Roughly 18% stayed inconclusive and do not appear here. Rule as the data show it: active = normalized growth mostly below about 0.91 (no sharp cut-off); inconclusive = no clear call, values can overlap the other calls; inactive = mostly above about 0.92. The list shows a part of the results.

Assay: chemical genetic growth profiling, strain panel (AID 1159580);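 also: tested at 20 µM; growth read once vehicle control cultures reached saturation at 30 °C; 1 = growth at the plate median or of vehicle wells; lower values mean less growth of the strain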
Settings: S. cerevisiae deletion strains, growth OD
[1] = locus YDL101C, strain DUN1, active compounds read low
[2] = locus YHR030C, strain SLT2, active compounds read low
[3] = locus YAL013W, strain DEP1, active compounds read low
[4] = locus YNL153C, strain GIM3, active compounds read low
[5] = locus YPL055C, strain LGE1, active compounds read low

Measured: normalized growth

CC(Oc1ccc(Cl)cc1Cl)C(=O)NNC(=S)Nc1ccccc1 (stereo unspecified)
inactive: locus YAR019C, strain CDC15, active compounds read low 0.983 | locus YBL105C, strain PKC1, active compounds read low 0.978 | locus YBR135W, strain CKS1, active compounds read low 0.982 | locus YBR136W, strain MEC1, active compounds read low 0.98 | locus YBR160W, strain CDC28, active compounds read low 0.975 | locus YDL017W, strain CDC7, active compounds read low 0.986 | locus YDL028C, strain MPS1, active compounds read low 0.977 | [1] 0.973 | locus YDL108W, strain KIN28, active compounds read low 0.959 | locus YDL132W, strain cdc53, active compounds read low 0.968 | locus YDL214C, strain PRR2, active compounds read low 0.984 | locus YDR052C, strain DBF4, active compounds read low 0.991 | locus YDR054C, strain cdc34, active compounds read low 0.982 | locus YDR226W, strain ADK1, active compounds read low 0.981 | locus YDR477W, strain SNF1, active compounds read low 0.994 | locus YER123W, strain YCK3, active compounds read low 0.983 | locus YER133W, strain GLC7, active compounds read low 0.966 | locus YFL009W, strain cdc4, active compounds read low 0.976 | locus YFL029C, strain CAK1, active compounds read low 0.981 | locus YFR003C, strain YPI1, active compounds read low 0.981 | locus YFR019W, strain FAB1, active compounds read low 0.964 | locus YFR028C, strain CDC14, active compounds read low 0.974 | locus YGR040W, strain KSS1, active compounds read low 0.965 | locus YGR052W, strain FMP48, active compounds read low 0.982 | locus YGR092W, strain DBF2, active compounds read low 0.905 | [2] 0.974 | locus YHR079C, strain IRE1, active compounds read low 1.01 | locus YHR082C, strain KSP1, active compounds read low 1.03 | locus YHR205W, strain SCH9, active compounds read low 0.906 | locus YIL147C, strain SLN1, active compounds read low 0.97 | locus YJL095W, strain BCK1, active compounds read low 0.927 | locus YJL128C, strain PBS2, active compounds read low 0.943 | locus YJL157C, strain FAR1, active compounds read low 0.973 | locus YJR016C, strain ILV3, active compounds read low 0.971 | locus YJR066W, strain TOR1 (second series), active compounds read low 0.94 | locus YJR066W, strain TOR1, active compounds read low 1.01 | locus YKL048C, strain ELM1, active compounds read low 0.974 | locus YKL067W, strain YNK1, active compounds read low 0.966 | locus YKL101W, strain HSL1, active compounds read low 0.957 | locus YKL193C, strain SDS22, active compounds read low 0.977 | locus YKL203C, strain TOR2, active compounds read low 1.02 | locus YLR113W, strain HOG1, active compounds read low 0.981 | locus YLR133W, strain CKI1, active compounds read low 0.959 | locus YLR403W, strain SFP1, active compounds read low 0.908 | locus YML070W, strain DAK1, active compounds read low 0.98 | locus YMR001C, strain CDC5, active compounds read low 0.981 | locus YMR205C, strain PFK2 (second series), active compounds read low 0.968 | locus YMR277W, strain FCP1, active compounds read low 0.98 | locus YNL006W, strain LST8, active compounds read low 0.976 | locus YNL020C, strain ARK1, active compounds read low 0.954 | locus YNL161W, strain CBK1, active compounds read low 0.984 | locus YNL183C, strain NPR1, active compounds read low 1.01 | locus YNL207W, strain RIO2, active compounds read low 0.958 | locus YNL222W, strain SSU72, active compounds read low 0.973 | locus YNL307C, strain MCK1 (second series), active compounds read low 0.873 | locus YOL078W, strain AVO1, active compounds read low 0.972 | locus YOL136C, strain PFK27, active compounds read low 0.938 | locus YOR061W, strain CKA2, active compounds read low 0.968 | locus YOR119C, strain RIO1, active compounds read low 1.03 | locus YOR231W, strain MKK1, active compounds read low 0.993 | locus YOR329C, strain SCD5, active compounds read low 0.982 | locus YPL031C, strain PHO85, active compounds read low 0.995 | locus YPL153C, strain RAD53, active compounds read low 0.993 | locus YPL204W, strain HRR25, active compounds read low 0.944 | locus YPL209C, strain IPL1, active compounds read low 0.98 | locus YPL256C, strain CLN2, active compounds read low 1.12 | locus YPR025C, strain CCL1, active compounds read low 0.978 | locus YPR106W, strain ISR1, active compounds read low 0.977 | locus YPR111W, strain DBF20, active compounds read low 0.961 | strain NNK1, active compounds read low 0.973 | strain TSCII, active compounds read low 0.983

N[C@@]1(C(=O)O)CC[C@@H](C(=O)O)C1
inactive: [3] 1.02 | locus YAL040C, strain CLN3, active compounds read low 1.01 | locus YCL061C, strain MRC1 (second series), active compounds read low 1 | locus YDR363W, strain ESC2, active compounds read low 1.04 | locus YER002W, strain NOP16, active compounds read low 1.01 | locus YGR229C, strain SMI1, active compounds read low 1.03 | [4] 1 | locus YNL175C, strain NOP13, active compounds read low 1.01 | locus YNL197C, strain WHI3, active compounds read low 1.02 | locus YNL224C, strain SQS1, active compounds read low 1.02 | locus YOR083W, strain WHI5 (second series), active compounds read low 1.01 | [5] 1.02

N#C/C(=C\Nc1ccc2c(c1)OCCO2)S(=O)(=O)c1ccc(C(F)(F)F)cn1
active: [2] 0.593 | locus YJL187C, strain SWE1, active compounds read low 0.733 | locus YLR085C, strain ARP6, active compounds read low 0.742 | locus YNL298W, strain CLA4 (second series), active compounds read low 0.835
inactive: [3] 0.985 | locus YBR229C, strain ROT2, active compounds read low 1 | locus YCL061C, strain MRC1, active compounds read low 1.03 | [1] 0.995 | locus YDL134C, strain PPH21, active compounds read low 1 | locus YDR150W, strain NUM1, active compounds read low 1.01 | locus YEL061C, strain CIN8, active compounds read low 0.974 | locus YGR078C, strain PAC10, active compounds read low 1.02 | locus YHR087W, strain rtc3, active compounds read low 1.01 | locus YJR043C, strain POL32, active compounds read low 1.02 | locus YJR075W, strain HOC1, active compounds read low 1.02 | locus YKL190W, strain CNB1, active compounds read low 0.98 | locus YLR039C, strain RIC1, active compounds read low 1.02 | locus YLR058C, strain SHM2 (second series), active compounds read low 1 | locus YLR262C, strain YPT6, active compounds read low 1.01 | locus YML094W, strain GIM5, active compounds read low 0.906 | locus YMR219W, strain ESC1, active compounds read low 0.993 | locus YMR263W, strain SAP30, active compounds read low 1.02 | [4] 1.02 | locus YNL322C, strain KRE1, active compounds read low 0.996 | locus YNR030W, strain Alg12, active compounds read low 0.978 | [5] 1.11 | locus YPL241C, strain CIN2, active compounds read low 0.966 | locus YPR135W, strain CTF4, active compounds read low 1.06
